Compound activity as filed in PubChem.
This excerpt belongs to a sample that is enriched for hits.
VCAM1 TNFa pot: TNF alpha stimulated VCAM1 expression potentiation; HUVEC TNFa-stimulated VCAM-1 immunofluorescence, high-content imaging; scaled per plate to unstimulated/TNFa-only wells; activation, % at 2 µM; 93,000 tested, 0.19% active; AID 808;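 active = activation above the screen mean plus 3 SD, with well images confirming the hit on visual review, cut at about 28% in these data, passing the limit was not always enough; inconclusive = activation above that limit but images do not confirm it; inactive = activation not above that limit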;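 also: signal is the number of cytoplasmic VCAM-1 stained grains per positive cell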
VCAM1 pot conf: potentiators of TNFa-induced VCAM1 expression, confirmation, imaging, HUVEC, triplicate retest; shares compounds with VCAM1 TNFa pot; HUVEC TNFa-stimulated VCAM-1 immunofluorescence imaging; activation, % at 2 µM; 230 tested, under 10 active;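 active = activation above 30% in triplicate retests at 2 µM, then confirmed by visual review of the well images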
Numbers stand for hits; 0 = inactive; ? = inconclusive.

SMILES | VCAM1 TNFa pot | others
CCCCNc1ccncc1S(=O)(=O)NC(=O)NC(C)C | 0
CC12CCCCC1N(O)CN2O (stereo not given) | 0
Cc1ccc2cccc(OC(=O)N3CCCC3)c2n1 | ? | VCAM1 pot conf=0
CNP1(NC)=NC(C(F)(F)F)=NC(C(F)(F)F)=N1 | 0
C=CCOC(=O)C1=C(C)OC(N)=C(C#N)C12C(=O)N(CN1CCOCC1)c1ccccc12 (stereo not given) | 0
O=C(N/N=C1/CN2CCC1CC2)c1cccc(O)c1 | 0
Cc1ccc(S(=O)(=O)N(C)CCCC(=O)N2CCN(c3ccccn3)CC2)cc1 | 81.0 | VCAM1 pot conf=0
CSc1ccc(CNC2CN3CCC2CC3)cc1 (stereo not given) | 0
COc1ccc(Oc2cc(NC(=O)c3nn(C)cc3[N+](=O)[O-])cc([N+](=O)[O-])c2)cc1 | 0
Cc1sc2nc(COC(=O)Cc3ccccc3)[nH]c(=O)c2c1C | 0
